The campaign covered roughly 39,000 compounds. About 1,500 (3.8%) were called active. This excerpt belongs to a sample that is enriched for actives.
test system: HSkMC (human skeletal muscle cells); test: cytotoxicity call (relative viability < 0.9); conditions: 10 µM

SMILES	cytotoxicity call
CC(C)NC(=O)Nc1cccc2c1O[C@H](CN(C)S(=O)(=O)c1ccccc1)[C@H](C)CN([C@H](C)CO)C2=O	inactive
C[C@@H]1CN([C@@H](C)CO)C(=O)c2cccc(NC(=O)c3ccc(-c4nccs4)cc3)c2O[C@@H]1CN(C)Cc1ccc(C(=O)O)cc1	inactive
C[C@@H]1CN([C@@H](C)CO)C(=O)c2cc(NS(=O)(=O)c3cn(C)cn3)ccc2O[C@H]1CN(C)Cc1ccc(C(=O)O)cc1	inactive
CCS(=O)(=O)N1C[C@]2(C1)CN([C@@H](CO)c1c2c2ccc(cc2n1C)OC)C(=O)Nc1cccc(c1)F	inactive
COc1ccc(S(=O)(=O)N(C)C[C@H]2Oc3ccc(NS(C)(=O)=O)cc3C(=O)N([C@@H](C)CO)C[C@H]2C)cc1	inactive
C[C@H](CO)N1C[C@H](C)[C@@H](CN(C)Cc2ccc3c(c2)OCO3)Oc2ccc(NC(=O)Cn3cnnn3)cc2CC1=O	inactive
COc1ccc(S(=O)(=O)Nc2ccc3c(c2)C(=O)N([C@@H](C)CO)C[C@@H](C)[C@@H](CN(C)Cc2ccc(C(F)(F)F)cc2)OCCCC[C@@H](C)O3)cc1	inactive
C=CCC[C@@H](Cc1ccc(F)cc1)C(=O)OC[C@H](Cc1c[nH]c2ccccc12)NC(=O)[C@@H](CC=C)CC(=O)N[C@@H](CO)Cc1ccccc1	inactive
COc1ccc(CN(C)C[C@H]2OCCCC[C@H](C)Oc3ccc(NS(=O)(=O)c4ccc(OC)cc4)cc3C(=O)N([C@H](C)CO)C[C@H]2C)cc1	inactive
C[C@@H]1CCCCO[C@@H](CN(C)Cc2ccc(C(F)(F)F)cc2)[C@H](C)CN([C@@H](C)CO)C(=O)c2cc(NC(=O)Nc3cccc4ccccc34)ccc2O1	inactive
C[C@H](CO)N1C[C@H](C)[C@@H](CN(C)Cc2ccc(C(F)(F)F)cc2)Oc2c(NS(=O)(=O)c3ccc(Cl)cc3)cccc2C1=O	inactive
COc1ncc(NC(=O)C2CC2)c(OC)n1	inactive
COC1C(C(=O)O)OC(C)C(O)C1O.COC1OC(C(=O)O)C(O)C(O)C1O (stereo not drawn) [ALGINIC ACID [Mol Wt ~200,000; monomers shown] ]	inactive
C=CCON1C(=O)[C@@H]2[C@@H](C1=O)[C@@H]1C=C[C@@H]2O1	inactive
Cc1ccc(S(=O)(=O)N(C)C[C@@H]2Oc3cc(C#Cc4ccncc4)ccc3S(=O)(=O)N([C@@H](C)CO)C[C@@H]2C)cc1	inactive
CN(C)CCCNC(=O)C[C@@H]1CC[C@H](NS(=O)(=O)c2ccccc2)[C@@H](CO)O1	inactive
C[C@H](CO)N1C[C@H](C)[C@@H](CN(C)C(=O)C2CCCCC2)OCCCC[C@H](C)Oc2ccc(NS(=O)(=O)c3ccc(Cl)cc3)cc2C1=O	inactive
Cc1ccc(S(=O)(=O)Nc2ccc3c(c2)C(=O)N([C@H](C)CO)C[C@@H](C)[C@@H](CN(C)Cc2ccc(Cl)c(Cl)c2)O3)cc1	active

— the antibiotic and cytotoxicity screens of Wong et al. (2023)
